Laboratory results published in PubChem BioAssay (NCATS).
Records with an inconclusive call do not appear. Active and inactive are the calls of the source. Calls follow the shape of the dose curve; as a rule, active = well fitted cell-killing curve with a large enough effect; inconclusive = small, poorly fitted or top-dose-only effect, or effect the other way; inactive = flat fitted curve, though single readings scatter.

Experiments:
Assay in all cases: Primary qHTS to identify gynecologic anti-cancer compounds using libraries of approved drugs and bioactive compounds (AID 1345084); also: nearly all actives have a fitted effect of over 55% in size
C33A = details: Gynecologic cancer cell panel viability, ATPlite luminescence, 48 h; series mostly up to 57.5 µM
Outline: (§1)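 Cells, 1,000 per well, plated 16 h, then exposed 48 h at 37 C to compounds. Viability by ATPlite luminescence after 15 min at room temperature.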

CAOV3 = details: Gynecologic cancer cell panel viability, ATPlite luminescence, 48 h; series mostly up to 57.5 µM
Outline: as §1

CASKI = details: Gynecologic cancer cell panel viability, ATPlite luminescence, 48 h; series mostly up to 57.5 µM
Outline: as §1

Es-2 = details: Gynecologic cancer cell panel viability, ATPlite luminescence, 48 h; series mostly up to 57.5 µM
Outline: as §1

HeLa = details: Gynecologic cancer cell panel viability, ATPlite luminescence, 48 h; series mostly up to 57.5 µM
Outline: as §1

Hek293T = details: Gynecologic cancer cell panel viability, ATPlite luminescence, 48 h, control line for the selectivity index; series mostly up to 57.5 µM
Outline: as §1

JEG-3 = details: Gynecologic cancer cell panel viability, ATPlite luminescence, 48 h; series mostly up to 57.5 µM
Outline: as §1

OV90 = details: Gynecologic cancer cell panel viability, ATPlite luminescence, 48 h; series mostly up to 57.5 µM
Outline: as §1
% is scaled to controls: 0 for no effect and ±100 for the full control effect.

Fc1ccc(-c2nc(-c3ccccc3F)[nH]c2-c2ccncc2)cc1
inactive: Potency (C33A) | Potency (CAOV3) | Potency (CASKI) | Potency (Es-2) | Potency (HeLa) | Potency (Hek293T) | Potency (JEG-3)

COc1cc(CN(CCN)C(=O)c2cccs2)ccc1OCc1ccccc1
inactive: Potency (C33A) | Potency (CAOV3) | Potency (CASKI) | Potency (Es-2) | Potency (HeLa) | Potency (Hek293T) | Potency (JEG-3)

CCC(CC)(NC(=O)C(C)C)C(=O)N[C@@H](CCCN=C(N)N)C(=O)NC1(C(=O)NC(c2ccc(F)cc2)c2ccc(F)cc2)CCCC1
inactive: Potency (C33A) | Potency (CAOV3) | Potency (CASKI) | Potency (Es-2) | Potency (HeLa) | Potency (Hek293T) | Potency (JEG-3)

O=S(=O)(Nc1ccccc1N1CCCCC1)c1ccc(Cl)s1
inactive: Potency (C33A) | Potency (CAOV3) | Potency (CASKI) | Potency (Es-2) | Potency (HeLa) | Potency (Hek293T) | Potency (JEG-3)

C=CC1(C)CC(O)C(C(=C)C(=O)OC)C(O)C1C(=C)CO (stereo not drawn)
inactive: Potency (C33A) | Potency (CAOV3) | Potency (CASKI) | Potency (Es-2) | Potency (HeLa) | Potency (Hek293T) | Potency (JEG-3) | Potency (OV90)

C=CC(C)(O)CC/C=C(\C)C(=O)OC1C(O)C(CO)OC(OC(=O)C23CCC(C)(C)CC2C2=CCC4C5(C)CCC(OC6OC(COC7OCC(OC(C)=O)C(O)C7OC7OC(COC(C)=O)C(O)C(O)C7OC(C)=O)C(O)C(O)C6OC6OCC(O)C(O)C6O)C(C)(C)C5CCC4(C)C2(C)C(O)C3O)C1OC1OCC(OC2OCC(O)C(OC3OCC(O)C(O)C3O)C2O)C(O)C1O (stereo not drawn)
inactive: activity change, negative = cytotoxicity (C33A) -0.479% [at 6.55 µM] | activity change, negative = cytotoxicity (CAOV3) -0.149% [at 6.55 µM] | activity change, negative = cytotoxicity (CASKI) -8.72% [at 6.55 µM] | activity change, negative = cytotoxicity (Es-2) -2.99% [at 6.55 µM] | activity change, negative = cytotoxicity (HeLa) -14% [at 6.55 µM] | activity change, negative = cytotoxicity (Hek293T) -1.14% [at 6.55 µM] | activity change, negative = cytotoxicity (JEG-3) -2.85% [at 6.55 µM]

CCC/C=C/c1cc2c(C=O)c(O)c(CC=C(C)C)cc2o1
inactive: Potency (C33A) | Potency (CAOV3) | Potency (CASKI) | Potency (Es-2) | Potency (HeLa) | Potency (Hek293T) | Potency (JEG-3) | Potency (OV90)

O=C(O)c1ccc(N2C(=O)/C(=C/c3ccc(-c4ccc([N+](=O)[O-])cc4)o3)C=C2c2ccccc2)cc1
inactive: Potency (C33A) | Potency (CAOV3) | Potency (CASKI) | Potency (Es-2) | Potency (HeLa) | Potency (Hek293T) | Potency (JEG-3) | Potency (OV90)

c1cc(-c2cnn3cc(-c4ccc(N5CCNCC5)cc4)cnc23)c2cccnc2c1
inactive: Potency (C33A) | Potency (CAOV3) | Potency (CASKI) | Potency (Es-2) | Potency (HeLa) | Potency (Hek293T) | Potency (JEG-3) | Potency (OV90)

C#CCOc1ccc2c(c1)c(-c1ccc(C(C)C)cc1)nc(=O)n2C(C)C
inactive: Potency (C33A) | Potency (CAOV3) | Potency (CASKI) | Potency (Es-2) | Potency (HeLa) | Potency (Hek293T) | Potency (JEG-3)

Cc1csc(N(C(=O)CSc2ccc(-c3ccccc3)nn2)C2CC2)n1
inactive: Potency (C33A) | Potency (CAOV3) | Potency (CASKI) | Potency (Es-2) | Potency (HeLa) | Potency (Hek293T) | Potency (JEG-3)

Nc1nc2c(s1)CCN(Cc1ccc(Cl)cc1)CC2
inactive: Potency (C33A) | Potency (CAOV3) | Potency (CASKI) | Potency (Es-2) | Potency (HeLa) | Potency (Hek293T) | Potency (JEG-3) | Potency (OV90)

CC(C)(CNC(=O)c1cccc(-c2noc(C(F)(F)F)n2)c1)c1coc(-c2ccccc2)n1
inactive: Potency (C33A) | Potency (CAOV3) | Potency (CASKI) | Potency (Es-2) | Potency (HeLa) | Potency (Hek293T) | Potency (JEG-3) | Potency (OV90)

CCNC1(C(N)=O)CN(c2nc(C)nc3c(-c4ccc(Cl)cc4)c(-c4ccccc4Cl)nn23)C1
inactive: Potency (C33A) | Potency (CAOV3) | Potency (CASKI) | Potency (Es-2) | Potency (HeLa) | Potency (Hek293T) | Potency (JEG-3)

Cc1cc(CS(=O)(=O)c2ccccc2)cc(OCc2ccc(CN3CCCC3CO)cc2)c1 (stereo not drawn)
inactive: Potency (C33A) | Potency (CAOV3) | Potency (CASKI) | Potency (Es-2) | Potency (HeLa) | Potency (Hek293T) | Potency (JEG-3)

CCC/C=C/C(=O)O[C@H]1CC(C)(C)CC2[C@@]13[C@H](O)C[C@]1(C)[C@@]2(CCC2[C@@]4(C)CC[C@H](O[C@@H]5O[C@H](C(=O)O)[C@@H](O)[C@H](O[C@@H]6O[C@H](CO)[C@H](O)[C@H](O)[C@H]6O[C@@H]6O[C@@H](C)[C@H](O)[C@@H](O)[C@H]6O[C@@H]6OC[C@](O)(CO)[C@H]6O)[C@H]5O[C@@H]5O[C@H](CO)[C@H](O)[C@H](O)[C@H]5O)C(C)(C)C4CC[C@]21C)O[C@H]3O (stereo partly drawn)
inactive: activity change, negative = cytotoxicity (C33A) 1.29% [at 6.55 µM] | activity change, negative = cytotoxicity (CAOV3) -15.9% [at 6.55 µM] | activity change, negative = cytotoxicity (CASKI) -0.213% [at 6.55 µM] | activity change, negative = cytotoxicity (Es-2) 3.48% [at 6.55 µM] | activity change, negative = cytotoxicity (HeLa) 4.5% [at 6.55 µM] | activity change, negative = cytotoxicity (Hek293T) -25.4% [at 6.55 µM] | activity change, negative = cytotoxicity (JEG-3) 15.7% [at 6.55 µM]

Cc1ccc(S(=O)(=O)N2CCC[C@H]2c2ccc(F)cc2)cc1
inactive: Potency (C33A) | Potency (CAOV3) | Potency (CASKI) | Potency (Es-2) | Potency (HeLa) | Potency (Hek293T) | Potency (JEG-3)

CCC(=C(c1ccc(OCCN2CCCC2)cc1)c1ccc(OCCN2CCCC2)cc1)c1ccccc1
inactive: Potency (C33A) | Potency (CAOV3) | Potency (CASKI) | Potency (Es-2) | Potency (HeLa) | Potency (Hek293T) | Potency (JEG-3)

NC(N)=NC(=O)c1cnn(-c2cccc3ncccc23)c1C1CC1
inactive: Potency (C33A) | Potency (CAOV3) | Potency (CASKI) | Potency (Es-2) | Potency (HeLa) | Potency (Hek293T) | Potency (JEG-3)

CCc1cccc(CC)c1-n1c(C=C(C)C)c(C(=O)N2CCNCC2)cc(-c2nc(-c3ccc(C(F)(F)F)cc3)cs2)c1=O
inactive: Potency (C33A) | Potency (CAOV3) | Potency (CASKI) | Potency (Es-2) | Potency (HeLa) | Potency (Hek293T) | Potency (JEG-3)

O=S(=O)(N[C@H]1CCCC[C@@H]1N1CCOCC1)c1ccc(Cl)cc1
inactive: Potency (C33A) | Potency (CAOV3) | Potency (CASKI) | Potency (Es-2) | Potency (HeLa) | Potency (Hek293T) | Potency (JEG-3)
